PubChem BioAssay AID1159580 (chemical genetic matrix, 2015)
About 2,000 (36%) of roughly 5,500 compounds were called active. About 18% were inconclusive and are not listed. Cut-off read from the data, not from the text of the source: active = normalized growth mostly below about 0.91 (no sharp cut-off); inconclusive = no clear call, values can overlap the other calls; inactive = mostly above about 0.92. The list shows a part of the results.

Test: chemical genetic growth profiling, strain panel (AID 1159580);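 note: tested at 20 µM; growth read once vehicle control cultures reached saturation at 30 °C; 1 = growth at the plate median or of vehicle wells; lower values mean less growth of the strain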
Conditions: S. cerevisiae deletion strains, growth OD
[1] = locus YDL101C, strain DUN1, hits give low values
[2] = locus YHR030C, strain SLT2, hits give low values
[3] = locus YAL013W, strain DEP1, hits give low values
[4] = locus YBR229C, strain ROT2, hits give low values
[5] = locus YDR150W, strain NUM1, hits give low values
[6] = locus YEL061C, strain CIN8, hits give low values
[7] = locus YGR078C, strain PAC10, hits give low values
[8] = locus YGR229C, strain SMI1, hits give low values
[9] = locus YHR087W, strain rtc3, hits give low values
[10] = locus YJR043C, strain POL32, hits give low values
[11] = locus YJR075W, strain HOC1, hits give low values
[12] = locus YLR039C, strain RIC1, hits give low values
[13] = locus YLR058C, strain SHM2 (second series), hits give low values
[14] = locus YLR085C, strain ARP6, hits give low values
[15] = locus YLR262C, strain YPT6, hits give low values
[16] = locus YML094W, strain GIM5, hits give low values
[17] = locus YMR219W, strain ESC1, hits give low values
[18] = locus YMR263W, strain SAP30, hits give low values
[19] = locus YNL153C, strain GIM3, hits give low values
[20] = locus YNL298W, strain CLA4 (second series), hits give low values
[21] = locus YNL322C, strain KRE1, hits give low values
[22] = locus YNR030W, strain Alg12, hits give low values
[23] = locus YOL006C, strain TOP1, hits give low values
[24] = locus YPL055C, strain LGE1, hits give low values
[25] = locus YPL241C, strain CIN2, hits give low values
[26] = locus YPR135W, strain CTF4, hits give low values

Measured: normalized growth

CC(=O)Nc1ccc(S(=O)(=O)Nc2ccccc2Oc2ccc(Cl)cc2Cl)cc1
inactive: locus YAR019C, strain CDC15, hits give low values 0.998 | locus YBL105C, strain PKC1, hits give low values 0.996 | locus YBR135W, strain CKS1, hits give low values 0.993 | locus YBR136W, strain MEC1, hits give low values 0.993 | locus YBR160W, strain CDC28, hits give low values 0.996 | locus YDL017W, strain CDC7, hits give low values 0.997 | locus YDL028C, strain MPS1, hits give low values 0.995 | [1] 1 | locus YDL108W, strain KIN28, hits give low values 0.999 | locus YDL132W, strain cdc53, hits give low values 0.995 | locus YDL214C, strain PRR2, hits give low values 0.984 | locus YDR052C, strain DBF4, hits give low values 0.993 | locus YDR054C, strain cdc34, hits give low values 0.986 | locus YDR226W, strain ADK1, hits give low values 1 | locus YDR477W, strain SNF1, hits give low values 0.983 | locus YER123W, strain YCK3, hits give low values 1.02 | locus YER133W, strain GLC7, hits give low values 0.991 | locus YFL009W, strain cdc4, hits give low values 0.993 | locus YFL029C, strain CAK1, hits give low values 0.985 | locus YFR003C, strain YPI1, hits give low values 0.999 | locus YFR019W, strain FAB1, hits give low values 0.993 | locus YFR028C, strain CDC14, hits give low values 0.993 | locus YGR040W, strain KSS1, hits give low values 0.986 | locus YGR052W, strain FMP48, hits give low values 1.09 | locus YGR092W, strain DBF2, hits give low values 1 | [2] 1 | locus YHR079C, strain IRE1, hits give low values 1.01 | locus YHR082C, strain KSP1, hits give low values 1.04 | locus YHR205W, strain SCH9, hits give low values 0.987 | locus YIL147C, strain SLN1, hits give low values 0.992 | locus YJL095W, strain BCK1, hits give low values 1.03 | locus YJL128C, strain PBS2, hits give low values 0.965 | locus YJL157C, strain FAR1, hits give low values 0.992 | locus YJR016C, strain ILV3, hits give low values 0.996 | locus YJR066W, strain TOR1 (second series), hits give low values 0.97 | locus YJR066W, strain TOR1, hits give low values 1.01 | locus YKL048C, strain ELM1, hits give low values 0.986 | locus YKL067W, strain YNK1, hits give low values 0.985 | locus YKL101W, strain HSL1, hits give low values 0.98 | locus YKL193C, strain SDS22, hits give low values 0.994 | locus YKL203C, strain TOR2, hits give low values 1.04 | locus YLR113W, strain HOG1, hits give low values 0.959 | locus YLR133W, strain CKI1, hits give low values 0.98 | locus YLR403W, strain SFP1, hits give low values 0.995 | locus YML070W, strain DAK1, hits give low values 1.01 | locus YMR001C, strain CDC5, hits give low values 0.999 | locus YMR205C, strain PFK2 (second series), hits give low values 0.99 | locus YMR277W, strain FCP1, hits give low values 0.995 | locus YNL006W, strain LST8, hits give low values 0.999 | locus YNL020C, strain ARK1, hits give low values 0.992 | locus YNL161W, strain CBK1, hits give low values 0.995 | locus YNL183C, strain NPR1, hits give low values 1.01 | locus YNL207W, strain RIO2, hits give low values 0.995 | locus YNL222W, strain SSU72, hits give low values 0.995 | locus YNL307C, strain MCK1 (second series), hits give low values 1.01 | locus YOL078W, strain AVO1, hits give low values 0.995 | locus YOL136C, strain PFK27, hits give low values 1 | locus YOR061W, strain CKA2, hits give low values 0.98 | locus YOR119C, strain RIO1, hits give low values 0.994 | locus YOR231W, strain MKK1, hits give low values 0.994 | locus YOR329C, strain SCD5, hits give low values 0.999 | locus YPL031C, strain PHO85, hits give low values 0.995 | locus YPL153C, strain RAD53, hits give low values 0.994 | locus YPL204W, strain HRR25, hits give low values 0.996 | locus YPL209C, strain IPL1, hits give low values 0.998 | locus YPL256C, strain CLN2, hits give low values 0.929 | locus YPR025C, strain CCL1, hits give low values 0.996 | locus YPR106W, strain ISR1, hits give low values 0.998 | locus YPR111W, strain DBF20, hits give low values 0.99 | strain NNK1, hits give low values 0.994 | strain TSCII, hits give low values 0.999

Cc1ccc(NS(C)(=O)=O)cc1N=Cc1ccc(Cl)c(Cl)c1
inactive: [3] 0.989 | [4] 1 | [1] 0.965 | [5] 0.879 | [6] 1.02 | [7] 0.996 | [8] 1 | [2] 0.891 | [9] 1.03 | locus YJL187C, strain SWE1, hits give low values 1.01 | [10] 0.989 | [11] 0.965 | locus YKL190W, strain CNB1, hits give low values 0.999 | [12] 0.984 | [13] 1.02 | [14] 1.01 | [15] 0.951 | [16] 0.994 | [17] 1.01 | [18] 0.988 | locus YNL128W, strain TEP1, hits give low values 0.976 | [19] 0.986 | [20] 0.866 | [21] 1 | [22] 0.983 | [23] 0.959 | [24] 0.991 | [25] 0.993 | [26] 0.706

Cc1ccc(NC(=O)c2c(F)cccc2Cl)c(C(=O)Nc2ccc(F)cc2)c1
inactive: [3] 0.993 | [4] 0.998 | [1] 1.02 | [5] 1.02 | [6] 0.987 | [7] 1.02 | [8] 1.01 | [2] 1.06 | [9] 0.976 | [10] 1.02 | [11] 1.01 | [12] 0.868 | [13] 0.995 | [14] 1.03 | [15] 0.933 | [16] 1.01 | [17] 1 | [18] 1 | locus YMR307W, strain GAS1, hits give low values 1.1 | [19] 1.03 | [20] 1.02 | [21] 0.997 | [22] 1 | [23] 1.02 | [24] 0.952 | [25] 1.03 | [26] 1.05
